Assay results: the antibiotic and cytotoxicity screens of Wong et al. (2023)
Among all 39,000 compounds or so, about 3,300 (8.5%) were called active. The sample holds actives, similar compounds and a random draw of the others, so the mix is not that of the screen.

system: HepG2; assay: cytotoxicity call (relative viability < 0.9); conditions: 10 µM

| Compound | cytotoxicity call |
| --- | --- |
| C[C@H](CO)N1C[C@H](C)[C@@H](CN(C)Cc2ccc(C(F)(F)F)cc2)Oc2ccc(NC(=O)C3CCCCC3)cc2CC1=O | inactive |
| CC(C)NC(=O)Nc1ccc2c(c1)CC(=O)N([C@H](C)CO)C[C@H](C)[C@@H](CN(C)Cc1ccc(Oc3ccccc3)cc1)O2 | inactive |
| COc1ccc(NC(=O)Nc2ccc3c(c2)CC(=O)N([C@H](C)CO)C[C@H](C)[C@@H](CN(C)Cc2ccc(Cl)c(Cl)c2)O3)cc1 | inactive |
| Cc1noc(C)c1NC(=O)N(C)C[C@@H]1Oc2c(NS(=O)(=O)c3cn(C)cn3)cccc2C(=O)N([C@H](C)CO)C[C@H]1C | inactive |
| COc1ccc(NC(=O)Nc2cccc3c2O[C@@H](CN(C)S(C)(=O)=O)[C@H](C)CN([C@H](C)CO)C3=O)cc1 | inactive |
| COc1ccc(S(=O)(=O)N(C)C[C@@H]2Oc3c(NS(=O)(=O)c4ccc(F)cc4)cccc3C(=O)N([C@H](C)CO)C[C@H]2C)cc1 | inactive |
| NS(=O)(=O)c1cccc2c1c([N+](=O)[O-])cc1[nH]c(=O)c(=O)[nH]c12 | inactive |
| C[C@@H]1CN([C@H](C)CO)C(=O)c2cc(NC(=O)CCN3CCOCC3)ccc2O[C@H]1CN(C)CC1CCCCC1 | inactive |
| CC(C)NC(=O)N(C)C[C@H]1OCc2cnnn2CCCC(=O)N([C@H](C)CO)C[C@H]1C | inactive |
| C[C@H](CO)N1C[C@H](C)[C@H](CN(C)Cc2ccccc2)Oc2ccc(NC(=O)Nc3ccc(C(F)(F)F)cc3)cc2C1=O | active |
| C[C@@H]1CN([C@@H](C)CO)C(=O)Cc2cc(NC(=O)Nc3ccc(F)cc3)ccc2O[C@@H]1CN(C)CC1CCCCC1 | active |
| C[C@@H]1CN([C@H](C)CO)C(=O)Cc2cc(NC(=O)CCCCCC(=O)Nc3ccccc3N)ccc2O[C@H]1CN(C)S(=O)(=O)c1cn(C)cn1 | inactive |
| C[C@H](CO)N1C[C@H](C)[C@@H](CN(C)C(=O)Nc2cccc3ccccc23)Oc2ccc(NS(=O)(=O)c3cccs3)cc2C1=O | inactive |
| C[C@@H]1CN([C@H](C)CO)C(=O)c2cc(NC(=O)CCC(F)(F)F)ccc2O[C@H]1CN(C)Cc1ccc(C(=O)Nc2ccccc2N)cc1 | inactive |
| CO[C@H]1O[C@H](CO)[C@@H](OC(=O)Nc2ccccc2-c2ccccc2)[C@H](OC(=O)Nc2ccc3c(c2)OCO3)[C@H]1OC(=O)Nc1ccc2c(c1)OCO2 | inactive |
| O=C(NO)c1cn(-c2ccc(C[C@H]3C(=O)O[C@@H](Cc4ccccc4)[C@H]4[C@@H]5C=CCCC=C5CN43)cc2)nn1 | active |
| C[C@@H]1CN([C@H](C)CO)C(=O)c2cccc(NS(=O)(=O)c3ccccc3)c2O[C@H]1CN(C)Cc1ccc(-c2ccccc2)cc1 | inactive |
| C[C@@H]1CCCCO[C@@H](CN(C)Cc2ccc3c(c2)OCO3)[C@@H](C)CN([C@H](C)CO)C(=O)c2cc(NC(=O)Nc3ccccc3)ccc2O1 | inactive |
| COc1cccc(S(=O)(=O)Nc2ccc3c(c2)[C@@H]2C[C@@H](CC(=O)NCc4ccccc4F)O[C@@H](CO)[C@@H]2O3)c1 | active |
| C[C@H](CO)N1C[C@H](C)[C@H](CN(C)C(=O)NC2CCCCC2)Oc2ccc(NC(=O)Nc3cccc4ccccc34)cc2C1=O | inactive |
| C=C(C)COc1ccc([N+](=O)[O-])cc1 | inactive |
| O=C(OC[C@H]1O[C@@H](OC(=O)c2cc(O)c(O)c(O)c2)[C@H](O)[C@@H](O)[C@@H]1O)c1cc(O)c(O)c(O)c1 | inactive |

| Compound | cytotoxicity call |
| --- | --- |
| C[C@@H]1CN([C@@H](C)CO)C(=O)c2cccc(NS(=O)(=O)c3cn(C)cn3)c2O[C@@H]1CN(C)S(=O)(=O)c1ccc(F)cc1 | inactive |
| C[C@@H]1CN([C@@H](C)CO)C(=O)Cc2cc(NC(=O)Nc3ccc(C(F)(F)F)cc3)ccc2O[C@H]1CN(C)C(=O)Nc1ccc(F)cc1 | inactive |
| Clc1ccc2c(c1)CCc1cccnc1C2=C1CCNCC1 | active |
| Cc1ccc(S(=O)(=O)Nc2ccc3c(c2)CC(=O)N([C@H](C)CO)C[C@H](C)[C@@H](CN(C)Cc2ccc(C(F)(F)F)cc2)O3)cc1 | inactive |
| CCNC(=O)c1cc2c(c(-c3cccc(-c4cccc(F)c4)c3)n1)[C@H](CCO)N([S@@](=O)C(C)(C)C)C2 | active |
| Cc1cc(-c2ccc(N=Nc3ccc4c(S(=O)(=O)[O-])cc(S(=O)(=O)[O-])c(N)c4c3O)c(C)c2)ccc1N=Nc1ccc2c(S(=O)(=O)[O-])cc(S(=O)(=O)[O-])c(N)c2c1O.[Na+].[Na+].[Na+].[Na+] | active |
| COc1ccc(S(=O)(=O)N(C)C[C@@H]2OCCCC[C@@H](C)Oc3ccc(NC(=O)CCCCCC(=O)Nc4ccccc4N)cc3C(=O)N([C@H](C)CO)C[C@@H]2C)cc1 | inactive |
| Cc1ccc(S(=O)(=O)N(C)C[C@H]2Oc3c(NS(=O)(=O)c4cn(C)cn4)cccc3C(=O)N([C@H](C)CO)C[C@H]2C)cc1 | inactive |
| C[C@@H]1CN([C@@H](C)CO)C(=O)c2cc(NS(=O)(=O)c3ccc(F)cc3)ccc2O[C@@H](C)CCCCO[C@@H]1CN(C)C(=O)Nc1ccc(F)cc1 | inactive |
| C[C@H](CO)N1C[C@H](C)[C@@H](CN(C)Cc2ccc(Oc3ccccc3)cc2)Oc2c(NC(=O)C3CC3)cccc2C1=O | inactive |
| COCCOC(=O)N1C(=O)[C@@]2(c3cc(C#CC4(O)CCCCCC4)ccc31)[C@H](c1ccc(OCCO)cc1)N1[C@H](c3ccccc3)[C@H](c3ccccc3)OC(=O)[C@H]1[C@@H]2C(=O)N1CCN(c2ncccn2)CC1 | inactive |
| Cc1noc(C)c1S(=O)(=O)Nc1ccc2c(c1)C(=O)N([C@@H](C)CO)C[C@H](C)[C@@H](CN(C)CC1CCCCC1)OCCCC[C@@H](C)O2 | inactive |
| C[C@H](CO)N1C[C@H](C)[C@H](CN(C)S(C)(=O)=O)Oc2cc(-c3ccccc3F)ccc2S1(=O)=O | inactive |
| O=C(C[C@@H]1CC[C@H]2[C@@H](COC[C@@H](O)CN2C(=O)Nc2ccc(Cl)cc2)O1)NC1Cc2ccccc2C1 | inactive |
| Cc1noc(C)c1S(=O)(=O)Nc1ccc2c(c1)CC(=O)N([C@@H](C)CO)C[C@@H](C)[C@H](CN(C)S(=O)(=O)c1ccc(Cl)cc1)O2 | active |
| O=C(C[C@H]1CC[C@@H]2[C@H](COC[C@H](O)CN2S(=O)(=O)c2ccccc2)O1)N1CCc2ccccc2C1 | inactive |
| COc1ccc(CN(C)C[C@H]2OCCCC[C@H](C)Oc3ccc(NS(=O)(=O)c4ccc(OC)cc4)cc3C(=O)N([C@H](C)CO)C[C@H]2C)cc1 | inactive |
| COc1cccc(NC(=O)C[C@@H]2CC[C@H]3[C@@H](COc4ccc(NC(=O)C5CCOCC5)cc4C(=O)N3C)O2)c1 | inactive |
| COc1ccc(NC(=O)N(C)C[C@@H]2Oc3c(NC(=O)Nc4cccc5ccccc45)cccc3C(=O)N([C@H](C)CO)C[C@@H]2C)cc1 | inactive |
| COc1ccc2c3c(ccc2c1)-c1[nH]c2ccccc2c1CC3 | inactive |
| COc1cccc(NC(=O)N[C@H]2C=C[C@H](CC(=O)N3CCN(C)CC3)O[C@@H]2CO)c1 | inactive |
| O=c1c2ccccc2oc2ccc(O)cc12 | inactive |

| Compound | cytotoxicity call |
| --- | --- |
| O=C(NCc1ccccc1)C1=C[C@H](c2ccc3c(c2)Cc2ccccc2-3)C[C@H](OCc2ccc(CO)cc2)O1 | inactive |
| Cc1nc[nH]c1CN(C)[C@H](C)C(=O)N(C)C | inactive |
| C[C@H](CO)N1C[C@H](C)[C@H](CN(C)C(=O)Nc2cccc3ccccc23)Oc2ncc(-c3cccc(F)c3)cc2C1=O | inactive |
| C[C@@H]1CN([C@H](C)CO)C(=O)c2cc(C#Cc3ccccc3F)cnc2O[C@@H]1CN(C)S(=O)(=O)c1ccccc1 | inactive |
| C[C@@H]1CN([C@@H](C)CO)C(=O)c2cc(NC(=O)Nc3ccccc3)ccc2O[C@@H]1CN(C)C(=O)Nc1ccc(C(F)(F)F)cc1 | inactive |
| CCOC(=O)c1cc2c(c(-c3ccccc3)n1)[C@@H](CCO[Si](C)(C)C(C)(C)C)N(S(=O)(=O)C(C)(C)C)C2 | inactive |
| O=C(O)Cc1ccc(O)c(O)c1 | inactive |
| C[C@H](CO)N1C[C@H](C)[C@H](CN(C)C(=O)Nc2cccc3ccccc23)Oc2ccc(NC(=O)Nc3ccc4c(c3)OCO4)cc2C1=O | inactive |
| C[C@@H]1CCCCO[C@@H](CN(C)C(=O)Nc2cccc3ccccc23)[C@H](C)CN([C@H](C)CO)C(=O)c2cc(NC(=O)NC3CCCCC3)ccc2O1 | inactive |
| COC(=O)CC[C@H]1CCCNC1 | inactive |
| COc1ccc(NC(=O)N(C)C[C@H]2Oc3ccc(NS(C)(=O)=O)cc3CC(=O)N([C@@H](C)CO)C[C@H]2C)cc1 | inactive |
| C[C@@H]1CN([C@H](C)CO)C(=O)c2cc(Br)cnc2O[C@@H]1CN(C)C(=O)Nc1ccc(F)cc1 | inactive |
| C[C@@H]1CN([C@@H](C)CO)C(=O)c2cc(C#Cc3cccnc3)cnc2O[C@@H]1CN(C)Cc1ccc(F)cc1 | inactive |
| C[C@H]1[C@H]2[C@H](Cc3ccccc3)NC(=O)[C@]23C(=O)N[C@H](Cc2ccccc2)C(=O)N2CCC[C@H]2C(=O)NC/C=C\C/C=C/[C@@H]3[C@@H]2O[C@]12C | inactive |
| C[C@@H]1CN([C@H](C)CO)C(=O)c2cc(NC(=O)C3CCCCC3)ccc2O[C@@H](C)CCCCO[C@@H]1CN(C)Cc1ccc2c(c1)OCO2 | active |
| Cc1noc(C)c1NC(=O)Nc1ccc2c(c1)C(=O)N([C@H](C)CO)C[C@H](C)[C@@H](CN(C)Cc1ccc(-c3ccccc3)cc1)O2 | inactive |
| CC(C)NC(=O)N(C)C[C@@H]1Oc2ncc(-c3ccc(C(=O)N(C)C)cc3)cc2C(=O)N([C@@H](C)CO)C[C@H]1C | inactive |
| Cc1ccc(S(=O)(=O)N(C)C[C@H]2Oc3c(NC(=O)c4ccncc4)cccc3C(=O)N([C@H](C)CO)C[C@@H]2C)cc1 | inactive |
| C[C@H](CO)N1C[C@H](C)[C@@H](CN(C)Cc2ccc(C(F)(F)F)cc2)Oc2ccc(NC(=O)Nc3cccc4ccccc34)cc2CC1=O | inactive |
| Cc1cc(C(C)(C)C)c(O)c(C(C)(C)C)c1 | active |
| C[C@H]1CN([C@@H](C)CO)C(=O)c2cccc(NC(=O)Nc3ccc4c(c3)OCO4)c2O[C@@H]1CN(C)S(C)(=O)=O | inactive |
